Mtb UGM inh – Mtb UDP-galactopyranose mutase inhibition | purified UGM, fluorescence polarization probe displacement | inhibition, % at 10 µM | 0.06% of 320,000 active | AID 504406; in the data active means inhibition above about 10%, passing the limit was not always enough
SSB-PriA inh – K. pneumoniae PriA-SSBct interaction inhibition | AlphaScreen SSBct-PriA binding, biotinylated peptide | inhibition, % at 33 µM | 0.6% of 430,000 active | AID 1272365; in the data active means inhibition mostly above about 37%, no sharp cut-off; inactive means mostly below about 20%;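 further: plate controls were negative control peptide for no effect and reference peptide for full effect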
FadD28 FP inh – blocks FadD28 binding to the bisubstrate probe; 0.22% of 360,000 active; fluorescence polarization; inhibition, % at 12.5 µM; in the data active means inhibition above about 8.5%, passing the limit was not always enough
Rv3671c protease – inhibitors of M. tuberculosis serine protease Rv3671c. 0.048% of 320,000 active. inhibition, % at 5.96 µM. P9WHR9; in the data active means inhibition above about 38%;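 further: extracellular domain of Rv3671c used as enzyme; 0% = enzyme with DMSO and 100% = no enzyme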
Target sequence (P9WHR9 whole entry, looked up, the tested form may be a part): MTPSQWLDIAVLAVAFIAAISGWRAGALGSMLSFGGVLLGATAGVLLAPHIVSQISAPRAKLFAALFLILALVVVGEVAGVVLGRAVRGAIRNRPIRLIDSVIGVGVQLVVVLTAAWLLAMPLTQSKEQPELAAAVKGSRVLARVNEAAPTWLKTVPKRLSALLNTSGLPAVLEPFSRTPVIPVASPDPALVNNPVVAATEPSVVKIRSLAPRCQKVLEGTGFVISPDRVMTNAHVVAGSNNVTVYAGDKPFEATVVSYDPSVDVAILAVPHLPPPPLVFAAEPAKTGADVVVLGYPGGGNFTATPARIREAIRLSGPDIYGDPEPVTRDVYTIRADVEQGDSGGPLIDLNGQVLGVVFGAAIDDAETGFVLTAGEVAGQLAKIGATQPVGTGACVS
PrPC TRFRET – inhibitors of human cell surface prion protein PrPC | P04156 | TR-FRET read-out | inhibition, % at 13.8 µM | 0.43% of 370,000 active | AID 720596; in the data active means inhibition above about 24%; further: 0% = median of the test wells and 100% = reference compound wells
PrP UTR inh – suppresses PrP 5' UTR mRNA reporter expression. inhibition, % (test concentration not listed). 0.35% of 340,000 active. cell-based PrP 5' UTR mRNA reporter, plate reader; in the data active means inhibition above about 52%; further: 0 = median of the neutral control wells
An asterisk follows results filed as active; ? = inconclusive; . = not tested or not shown; ! = a repeat was not active. Sampled rows, rich in hits. Any-hit rate of the full collection: about 1.2%.

SMILES	Mtb UGM inh	SSB-PriA inh	FadD28 FP inh	Rv3671c protease	PrPC TRFRET	PrP UTR inh
Cc1ccc(C)c(SCC(=O)O)c1	.	4.0	.	.	.	.
COc1ccc(Nc2ccc(S(=O)(=O)N3CCCCC3)cc2[N+](=O)[O-])cc1OC	-1.3	69.8*	1.9	5.8	-7.5	-16.3
O=C(CSc1ccc(-c2ccccn2)nn1)Nc1ccc(F)cc1	.	23.2	.	.	.	.
Cc1cc(-c2nnc(SCC(=O)Nc3ccccn3)o2)no1	0.9	-8.4	-2.1	-7.0	-1.4	-17.8
Cc1ccn(-c2ccc(Nc3ccc(NC(=O)c4ccco4)cc3)nn2)n1	.	55.0*	.	.	.	.
O=C(Nc1nc(-c2ccccn2)cs1)c1ccc([N+](=O)[O-])o1	-2.8	50.9*	0.7	-13.3	-0.8	-7.0
O=[N+]([O-])c1cc(Cl)c(O)c2ncccc12	.	85.9*!	-0.3	.	-2.9	-17.4
Cc1c(C(=O)N(C)C)sc2nc(-c3ccccn3)[nH]c(=O)c12	-0.6	47.0*	-3.6	-12.0	-5.4	-18.7
Cc1cc(-c2nnc(SCC(=O)Nc3nccs3)o2)no1	2.2	78.5*	-0.7	8.8	-1.2	-3.5
COCc1[nH]nc2c1C(c1ccsc1)C(C#N)=C(N)O2 (centres undefined)	-1.3	-19.2	-2.7	-5.1	-5.5	-26.2
COc1c2ccc(C(=O)N3Cc4cnc(N5CCOCC5)nc4C3)cc2nn1C	.	-3.0	.	.	.	.
CC(C)c1ccc(NC(=O)Nc2c[nH]c3ccccc23)cc1	.	39.0*	.	.	.	.
CCOc1ccc(-c2nc(NC(=O)c3ccccc3SC)sc2C)cc1	.	-12.0	.	.	.	.
O=S(=O)(O)c1cc(O)c2cc(Nc3ccccc3)ccc2c1	.	-2.2	28.1*	.	-7.0	-12.4
O=C(Nc1nc2c(s1)CCCC2)C1CCN(c2ccc(-n3cccn3)nn2)CC1	.	48.0*	.	.	.	.
COc1cc(-c2ccc(Nc3ccccc3C(=O)O)c(OC)c2)ccc1Nc1ccccc1C(=O)O	.	34.2	77.6*	.	6.7	-13.9
O=C(NCCOc1ccc(-c2ccc(F)cc2)nn1)Nc1ccc(Cl)cc1	.	-12.0	.	.	.	.
CCOc1cccc(C=NNc2ccc(S(=O)(=O)Nc3ccccc3C(=O)O)cc2[N+](=O)[O-])c1O	-3.8	17.9	17.3*	10.2	-2.0	-49.0
Cc1ccc2[nH]c3nc(SCCN4CCOCC4)nnc3c2c1	-3.8	-21.6	-3.2	-4.8	-11.8	-24.5
O=C(Cn1cnc2ccccc2c1=O)Nc1nc2c(s1)CN(S(=O)(=O)C1CC1)CC2	.	-29.0	.	.	.	.
Cc1nc(C(=O)N2CCC(Cc3n[nH]c(=O)n3-c3ccccc3C)CC2)cs1	.	2.0	.	.	.	.
Cc1ccc2sc(N(CCCN(C)C)C(=O)c3ccc(S(=O)(=O)N(C)Cc4ccccc4)cc3)nc2c1C	-1.6	37.7	-6.3	-2.4	-18.3	-71.3
O=C(O)CNC(=O)CC1SC(=NN=C2CSC(=O)N2)NC1=O (centres undefined)	.	95.5*	.	.	.	.
COc1ccc2c(Cl)c(C(=O)NN)sc2c1	4.1	3.9	-3.4	6.7	9.0	-10.2
Cc1cccc(-c2nc(Cn3c(=O)n(CC4CCCO4)c(=O)c4ccccc43)c(C)o2)c1 (centres undefined)	.	-7.0	.	.	.	.
SMILES	Mtb UGM inh	SSB-PriA inh	FadD28 FP inh	Rv3671c protease	PrPC TRFRET	PrP UTR inh
Nc1ccc2nc3c(=O)n(CCc4ccccc4)c(=O)[nH]c3nc2c1	?	-8.5	-1.1	-24.1	-11.9	.
COc1cc(/C=C2\SC(=S)N(CC(=O)O)C2=O)ccc1OS(=O)(=O)c1ccc(C)cc1	-0.7	1.2	9.7*	-4.4	-12.8	-18.8
CCN1CCCc2cc(CN(CCN3CCOCC3)C(=S)Nc3ccc(C)cc3)ccc21	0.4	30.3	-1.5	1.9	-2.9	-20.7
O=C(COC(=O)c1ccc(O)cc1O)Nc1cccc2ccccc12	-1.8	-16.6	12.0*	-12.5	-5.7	-13.8
O=C(N=c1ccn(-c2nc3ccccc3nc2NS(=O)(=O)c2ccc(Cl)cc2)cc1)c1cccs1	17.2*	-20.3	-2.5	-14.0	7.9	-9.7
c1ccc(CNCCN2CCNCC2)nc1	-0.4	38.4*	1.9	-7.1	-1.0	-2.3
O=C(O)C1Nc2c(Cl)cc(Cl)cc2C2C=CCC12 (centres undefined)	0.4	6.7	13.7*	3.4	.	-41.7
COc1ccccc1NC(=O)CSc1n[nH]c(-c2ccccn2)n1	2.9	76.7*	-1.0	-8.8	-0.6	-13.2
CCOC(=O)CC(c1ccc(N)cc1)n1c(C)ccc1C (centres undefined)	-2.9	-2.8	-1.0	2.6	-2.2	-9.5
COc1ccc(S(=O)(=O)Nc2ccccc2C(=O)Nc2ccc(OC)cc2[N+](=O)[O-])cc1	.	44.0*	.	.	.	.
Cn1c(=O)[nH]cc(C(=O)Nc2ccc(Br)cc2F)c1=O	.	4.0	.	.	.	.
NC(=NOC(=O)CCc1ccccc1)c1ccc(Br)cc1	.	-72.8	.	.	.	.
COc1ccc(-c2cc3ccccc3n2CC(O)CN2CCCCC2)cc1 (centres undefined)	-1.0	8.0	1.6	-0.3	4.0	-16.9
CC(C)Oc1ccc(C(=O)NCCn2ncc3c(=O)n(Cc4ccccc4F)cnc32)cc1	.	9.0	.	.	.	.
CCn1c(SCC(=O)Nc2nc(-c3ccc(C)cc3)cs2)nnc1-c1ccccc1	-2.3	-16.3	-0.1	-2.5	4.6	-5.0
CCS(=O)(=O)c1ccc(CC(=O)Nc2ccccc2-c2nc3ccccc3s2)cc1	.	-5.0	.	.	.	.
CC(=O)c1ccc(NC(=O)CSc2ncccc2-c2nc3ccccc3[nH]2)cc1	.	-7.0	.	.	.	.
c1ccc(-c2csc(Nc3ccccn3)n2)cc1	-0.5	-5.7	1.6	5.6	-9.9	-51.6
CSc1ccc(NC(=O)Nc2ccc(C(=O)NCC(=O)O)cc2)cc1	0.1	0.1	10.5*	.	-2.5	-9.1
CCOc1ccc(-c2ccc(N3CCN(C(=O)c4ccc5ccccc5n4)CC3)nn2)cc1	.	-5.0	.	.	.	.
CC(=NNc1nc2ccccc2[nH]1)c1ccc(C)o1	.	27.4	.	.	.	.
COc1cccc(NC(=O)Nc2ccc(C(C)(C)C)cc2)c1	.	-12.8	19.1*	.	12.3	-57.8
N#CCC(=O)Nc1ccc(C(=O)OCC(=O)Nc2cccc(C(F)(F)F)c2)cc1	-0.8	-6.0	11.2*	-118.2	-0.5	-10.6
N#Cc1nc(-c2cccs2)oc1NCc1ccccc1	-4.2	24.5	-1.1	-0.7	-13.8	-44.6
Cc1c(N=Nc2c(O)[nH]c(=S)[nH]c2=O)c(=O)n(-c2ccccc2)n1C	0.7	53.1*	-1.6	-72.8	-3.3	-4.5
SMILES	Mtb UGM inh	SSB-PriA inh	FadD28 FP inh	Rv3671c protease	PrPC TRFRET	PrP UTR inh
CC1(C)CS(=O)(=O)N(c2ccc(Cl)c(C(=O)NCc3ccco3)c2)C1=O	.	5.0	.	.	.	.
CCOc1ccccc1-c1c2cc(O)c(=O)cc-2oc2cc(O)c(O)cc12	.	41.4	130.7*	.	.	-15.1
O=C(OC(c1ccccc1)c1nccc2ccccc12)c1cc([N+](=O)[O-])cc([N+](=O)[O-])c1 (centres undefined)	2.1	51.7*	-4.2	7.0	-36.2	-6.4
NC(=S)NN=Cc1c2ccccc2cc2ccccc12	.	4.4	.	.	.	.
CCOc1ccc(NC(=S)Nc2cccc3ccccc23)cc1	-1.1	49.6*	-0.1	0.1	3.1	-14.1
O=C(NC(c1ccccc1)c1ccccc1)N(Cc1cnc2ccccn12)c1ccccc1	.	44.0*	.	.	.	.
Brc1ccc(Oc2ccc(Br)cc2Br)c(Br)c1	1.1	-8.5	-3.8	-1.9	-0.6	-16.7
O=C(Oc1c(CN2CCOCC2)cc(Cl)c2cccnc12)c1ccccc1F	1.4	58.3*	0.6	8.1	-7.6	10.7
Cc1cnc(NC(=O)CCNC(=O)c2ccccc2Cl)s1	1.2	-14.3	-2.0	8.4	-1.3	-12.1
CCCOc1ccccc1OCC(=O)N1CCN(S(=O)(=O)c2ccc(Cl)cc2)CC1	-1.6	-3.7	3.6	-0.8	-7.0	-16.9
O=C(Nc1ccsc1-c1nc(C2CC2)no1)c1cc(=O)c2ccccc2o1	.	-5.0	.	.	.	.
c1cncc(CSc2ccc(-c3cccnc3)nn2)c1	-0.8	-0.5	-2.7	2.6	3.2	-5.6
O=c1c(=Cc2cc([N+](=O)[O-])cc([N+](=O)[O-])c2O)sc2nc3ccccc3n12	.	7.5	.	.	.	.
Cc1cccc(NC(=S)Nc2cccc3ccccc23)c1	-3.2	32.8	-4.7	-5.6	2.5	-17.4
O=C1NC(=S)S/C1=C\c1cc(Cl)cc(Cl)c1O	.	-1.5	33.0*	.	2.7	-21.7
Nc1nc2ccc(C(=O)O)cc2s1	.	89.0*!	.	.	.	.
Nc1cccc2c(O)cc(S(=O)(=O)O)cc12	.	21.5	36.0*	.	.	10.3

Screens from PubChem BioAssay.
